A selection: hits, their analogues and other compounds. The true share with any hit is near 2%.
Beta cell apopt: beta cell apoptosis inhibition | INS-1E cytokine-induced death, ATP luminescence, 48 h; percent of positive-control rescue, neutral wells zero | protection from apoptosis, % (concentration not given with the values) | 0.8% of 300,000 active | AID 435005;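 active = Every replicate reaches about 75%, or at least half do and their mean reaches it too, limit read from the data; inconclusive = At least half of replicates reach the limit but their mean does not; inactive = Under half of replicates reach the limit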;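 note: 0% = cytokine-treated negative control wells and 100% = positive control rescue; higher means more ATP so stronger rescue from cytokine killing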
Jurkat NFkB inh: inhibitors of the PMA/ionomycin-induced NF-kB reporter in Jurkat cells. PMA/ionomycin-induced NF-kB luciferase reporter, luminescence. inhibition, % at 4 µM. 0.53% of 330,000 active. AID 435003; in the data active = inhibition above about 50%
697 NFkB inh: inhibitors of the PMA/ionomycin-induced NF-kB reporter in 697 B cells; AID 435022; inhibition, % at 4 µM; 0.33% of 330,000 active; 697 B-cell NF-kB luciferase reporter, 16 h; in the data active = inhibition above about 35%
Calb FLC: affects C. albicans growth with fluconazole | 0.57% of 300,000 active | C. albicans CaCi-2 (fluconazole-resistant clinical isolate) + fluconazole, Alamar Blue growth, 48 h | growth inhibition, % (concentration not given with the values);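 active = growth inhibition above about 58% in most replicates, limit read from the data, passing the limit was not always enough; inconclusive = exactly half the replicates above a set limit; inactive = most replicates below a set limit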;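 note: all wells also contain fluconazole at 8 µg/ml as a sub-toxic cotreatment; 0% = median of DMSO wells and 100% = median of geldanamycin control wells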
Shn3 3UTR inh: reduces Shn3 3'UTR luciferase signal in osteoblasts; Clone20 osteoblast Shn3 3'UTR firefly luciferase, 24 h; inhibition, % at 12.5 µM; 0.52% of 360,000 active; AID 588674;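 active = mean inhibition of at least 75% with every replicate also reaching 75%; inconclusive = mean inhibition at least 75% but some replicate below; inactive = mean inhibition below 75%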;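 note: 0% = median of neutral control wells and 100% = pilot-screen positive control compound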
Jurkat NFkB conf: lowers PMA/ionomycin-induced NF-kB signal in Jurkat cells; shares compounds with Jurkat NFkB inh; Jurkat NF-kB luciferase, 16 h; inhibition, % at 4 µM; 27% of 2,700 active; AID 435020;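 active = inhibition reaching about 45% at 4 µM in either replicate, limit read from the data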;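 note: plate controls were PMA/ionomycin stimulated DMSO wells for no effect and unstimulated DMSO wells for full effect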
Numbers without * were called inactive.

What do the screens show for `CCC(=O)NC(=S)Nc1ccc(-c2nc3ccccc3s2)cc1`?
Beta cell apopt: -2; Jurkat NFkB inh: -152; 697 NFkB inh: -184; Calb FLC: -1; Shn3 3UTR inh: -68; Jurkat NFkB conf: -83

What do the screens show for `Cc1nn(-c2ccccc2)c(Cl)c1C(=O)NC1CCCCC1`?
Beta cell apopt: -2; Jurkat NFkB inh: -13; 697 NFkB inh: -7; Calb FLC: 7; Shn3 3UTR inh: 15

Results for Cc1ccc(C(=O)CSc2nnc3ccccn23)c(C)c1 ?
Beta cell apopt: -5; Jurkat NFkB inh: -158; 697 NFkB inh: -131; Calb FLC: -2; Shn3 3UTR inh: -25; Jurkat NFkB conf: -83

Results for COc1ccc(C(CNC(=O)c2ccc(NS(=O)(=O)c3ccc4c(c3)OCCO4)cc2)N(C)C)cc1 (stereo unspecified) ?
Jurkat NFkB inh: 26; 697 NFkB inh: 0; Calb FLC: 0; Shn3 3UTR inh: 14

What do the screens show for `CC(Oc1cccc(Cl)c1)C(=O)Nc1nc(-c2ccccn2)cs1` (stereo unspecified)?
Jurkat NFkB inh: 19; 697 NFkB inh: -9; Calb FLC: 0; Shn3 3UTR inh: 45

How did COc1cccc(/C=N/Nc2ncnc3scc(-c4ccccc4)c23)c1O do in these assays?
Beta cell apopt: 103*; Jurkat NFkB inh: 73*; 697 NFkB inh: -20; Calb FLC: 109*; Shn3 3UTR inh: 85*; Jurkat NFkB conf: 57*

How did Cc1cccc(NC(=O)CN2CCN(C(=O)CN3C(=O)NC4(CC(C)CC(C)(C)C4)C3=O)CC2)c1C (stereo unspecified) do in these assays?
Shn3 3UTR inh: 51

How did O=C(NNC(=O)C12CC3CC(CC(C3)C1)C2)c1ccccn1 do in these assays?
Beta cell apopt: 91*; Jurkat NFkB inh: 72*; 697 NFkB inh: 23; Calb FLC: 1; Shn3 3UTR inh: -15; Jurkat NFkB conf: 23

What do the screens show for `Cc1ccc(O)c(NC(=O)Cc2ccc3ccccc3c2)c1`?
Beta cell apopt: -1; Jurkat NFkB inh: 74*; 697 NFkB inh: -23; Calb FLC: -58; Shn3 3UTR inh: 9; Jurkat NFkB conf: 37

Results for Cc1ccc(SCC(=O)NNC(=O)CNC(=O)c2ccccc2F)cc1 ?
Beta cell apopt: -2; Jurkat NFkB inh: -11; 697 NFkB inh: 21; Shn3 3UTR inh: 0

What do the screens show for `CC1=C(C(=O)N(C)C)CC(CC(=O)NCc2cccs2)C(=O)N1CCCN1CCCC1=O` (stereo unspecified)?
Shn3 3UTR inh: -24

How did C/C(=N\n1cnnc1)c1ccccc1 do in these assays?
Beta cell apopt: 4; Jurkat NFkB inh: 12; 697 NFkB inh: 11; Calb FLC: -4; Shn3 3UTR inh: 3

Results for O=C(CNC(=O)c1ccc(Cl)c([N+](=O)[O-])c1)NCC1CCCO1 (stereo unspecified) ?
Beta cell apopt: -5; Jurkat NFkB inh: -4; 697 NFkB inh: -8; Calb FLC: -7; Shn3 3UTR inh: 18

What do the screens show for `COc1cccc2sc(Nc3nc(-c4cc5ccccc5oc4=O)cs3)nc12`?
Beta cell apopt: 4; Calb FLC: -2; Shn3 3UTR inh: 5

What do the screens show for `CCOC(=O)C1CCN(C(=O)COC(=O)c2cccc(NS(=O)(=O)c3ccccc3)c2)CC1`?
Shn3 3UTR inh: -6

Results for CCCCCc1ccc(OCCCC[n+]2ccc(C)cc2)c(CCCCC)c1 ?
Beta cell apopt: 111*; Jurkat NFkB inh: 54*; 697 NFkB inh: 34; Calb FLC: 98*; Shn3 3UTR inh: 84; Jurkat NFkB conf: 54*

Results for Cc1ccc(S(=O)(=O)C=CS(=O)(=O)c2ccc(C)cc2)cc1 ?
Shn3 3UTR inh: 85

How did CN1CCN(NC(=S)NC2CCCC2)CC1 do in these assays?
Beta cell apopt: 7; Jurkat NFkB inh: -18; 697 NFkB inh: 3; Calb FLC: -17; Shn3 3UTR inh: 6

What do the screens show for `CCn1nc(C)c(CNC(=O)c2ccc(OC3CCN(Cc4ccccn4)CC3)cc2)c1C`?
Beta cell apopt: 79*; Jurkat NFkB inh: 65*; 697 NFkB inh: 11; Calb FLC: -4; Shn3 3UTR inh: 65; Jurkat NFkB conf: 57*

Results for C/C(=N\NC(=O)c1ccc(NS(=O)(=O)c2cccs2)cc1)c1ccncc1 ?
Beta cell apopt: -9; Jurkat NFkB inh: -17; 697 NFkB inh: 0; Calb FLC: 8; Shn3 3UTR inh: 3

What do the screens show for `Cc1cc(-c2ccc(S(=O)(=O)N(C)c3ccc(C)c(C)c3)s2)on1`?
Beta cell apopt: 15; Jurkat NFkB inh: 57*; 697 NFkB inh: -56; Calb FLC: 12; Shn3 3UTR inh: -13; Jurkat NFkB conf: 40

What do the screens show for `CC(C)NC(=O)C1CCN(S(=O)(=O)c2ccc(N3CCCC3=O)cc2)CC1`?
Beta cell apopt: 1; Jurkat NFkB inh: 79*; 697 NFkB inh: -6; Calb FLC: 5; Shn3 3UTR inh: -5; Jurkat NFkB conf: 9

How did CC(=O)Nc1ccc(-c2nc3cc(Cl)ccc3o2)cc1 do in these assays?
Beta cell apopt: 5; Jurkat NFkB inh: -152; 697 NFkB inh: -239; Calb FLC: -6; Shn3 3UTR inh: -71; Jurkat NFkB conf: -99

What do the screens show for `Cc1cccn2cc(-c3cc4ccccc4oc3=O)nc12`?
Beta cell apopt: -10; Jurkat NFkB inh: -152; 697 NFkB inh: -205; Calb FLC: -5; Shn3 3UTR inh: -6; Jurkat NFkB conf: -81

What do the screens show for `CCCCCn1c(=O)[nH]c2cc(C(=O)NC3CCN(Cc4ccccc4)CC3)ccc2c1=O`?
Beta cell apopt: 7; Jurkat NFkB inh: 51*; 697 NFkB inh: -54; Calb FLC: 0; Shn3 3UTR inh: 52; Jurkat NFkB conf: 36

How did CCc1c(C)c2cc(Cl)c(O)c(CN3CCCC3)c2oc1=O do in these assays?
Beta cell apopt: -1; Jurkat NFkB inh: 8; 697 NFkB inh: 3; Calb FLC: 6; Shn3 3UTR inh: -36

What do the screens show for `O=c1c2ccccc2nnn1-c1ccccc1[N+](=O)[O-]`?
Shn3 3UTR inh: 15

How did COc1ccc(C(=O)c2cc([N+](=O)[O-])ccc2N2CCOCC2)cc1 do in these assays?
Beta cell apopt: 13; Calb FLC: -8; Shn3 3UTR inh: -1

What do the screens show for `O=C(NC1CCN(Cc2ccccc2)CC1)c1ccc2c(c1)[nH]c(=O)n2Cc1ccc(F)cc1`?
Beta cell apopt: 17; Jurkat NFkB inh: 64*; 697 NFkB inh: -8; Calb FLC: -15; Shn3 3UTR inh: 43; Jurkat NFkB conf: 35

Results for Cc1ccc(-c2cc(C(=O)Nc3cc(C)ccc3O)no2)cc1 ?
Beta cell apopt: -2; Calb FLC: -7; Shn3 3UTR inh: -40
